Source: PubChem BioAssay (NCATS)
Results filed as inconclusive are left out. The source made the active and inactive calls. Calls follow the shape of the dose curve; as a rule, active = well fitted cell-killing curve with a large enough effect; inconclusive = small, poorly fitted or top-dose-only effect, or effect the other way; inactive = no such curve, though single readings can be large or run the other way.

Experiment: Quantitative High-Throughput drug screen in 47 multiple myeloma cell lines against the NCATS MIPE library collection: OCIMY5_PLB cell viability assay (AID 1918988); also: nearly all actives have a fitted effect of over 65% in size;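 as to viability, % of control: 100% = DMSO-treated wells and 0% = wells with media alone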
Conditions: OCI-MY5 myeloma viability, ATP luminescence, 48 h; series mostly up to 45.8 µM; viability, % of control: at the top concentration
Summary of the method: (§1)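 MIPE 4.0 approved/investigational drugs; 500 cells/well; 48 h 37 °C humidified 5% CO2; CTG luminescence readout; DMSO = 100%, media = 0% viability.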
Potency is read from the fitted curve at half-maximal effect.

SMILES	Potency	viability, % of control
COc1ccc2c(c[n+](C)c3c4cc5c(cc4ccc23)OCO5)c1OC	2.09 µM (active)	–
COc1cccc2c1[C@]13CCN(CC4CC4)[C@H](C2)[C@]1(OC)CCC(=O)C3	–	172% (inactive)
Cc1[nH]nc2ccc(-c3cncc(OC[C@@H](N)Cc4c[nH]c5ccccc45)c3)cc12	0.833 µM (active)	–
CC(C)(O)C=CC(=O)[C@](C)(O)[C@H]1[C@H](O)C[C@]2(C)[C@@H]3CC=C4[C@@H](C=C(O)C(=O)C4(C)C)[C@]3(C)C(=O)C[C@@]12C	0.0469 µM (active)	–
CC[C@@H]1[C@@H](C)O[C@@](O)([C@@H](C)[C@H](O)[C@H](C)[C@H]2OC(=O)C=CC=C[C@@H](C)[C@@H]([C@@H](C)[C@@H](O)[C@H](C)[C@@]3(O)C[C@H](O[C@H]4C[C@H](O)[C@H](O)[C@H](C)O4)[C@H](CC)[C@@H](C)O3)OC(=O)C=CC=C[C@@H]2C)C[C@H]1O[C@H]1C[C@H](O)[C@H](O)[C@H](C)O1	0.372 µM (active)	–
CC[C@@]1(O)C(=O)OCc2c1cc1n(c2=O)Cc2cc3ccccc3nc2-1	0.166 µM (active)	–
CCOC(=O)Nc1ccc(NCc2ccc(F)cc2)cc1N	–	134% (inactive)
CN1CCN(c2ccc([N+](=O)[O-])c3no[n+]([O-])c23)CC1	16.6 µM (active)	–
CCNC(=O)C[C@@H]1N=C(c2ccc(Cl)cc2)c2cc(OC)ccc2-n2c(C)nnc21	0.209 µM (active)	–
C[C@@H]1O[C@@H](O[C@@H]2C=C3CC[C@@H]4[C@@H](CC[C@]5(C)[C@H](c6ccc(=O)oc6)CC[C@@]45O)[C@@]3(C)CC2)[C@H](O)[C@H](O)[C@H]1O	0.0132 µM (active)	–
CC=C(C)C(=O)O[C@H]1C(C)=C2[C@@H]3OC(=O)[C@@](C)(O)[C@@]3(O)[C@@H](OC(=O)CCC)C[C@](C)(OC(C)=O)[C@@H]2[C@@H]1OC(=O)CCCCCCC	0.0105 µM (active)	–

Experiment: Quantitative High-Throughput drug screen in 47 multiple myeloma cell lines against the NCATS MIPE library collection: OPM1_PLB cell viability assay (AID 1918989); also: nearly all actives have a fitted effect of over 40% in size
Conditions: CellTiter-Glo, 48 h; series mostly up to 45.8 µM; viability (% of control): at the top concentration
Summary of the method: as §1

SMILES	viability (% of control)	Potency
C[C@H]([C@H](O)CCC(C)(C)O)[C@H]1CC[C@@]2(O)C3=CC(=O)[C@@H]4C[C@@H](O)[C@@H](O)C[C@]4(C)[C@@H]3CC[C@]12C	126% (inactive)	–
C1=C2CCCN[C@H]2[C@@H]2C[C@H]1[C@@H]1CCCCN1C2	123% (inactive)	–
Clc1ccccc1C(c1ccccc1)(c1ccccc1)n1cccn1	131% (inactive)	–
CO[C@H]1CCC(O[C@H]2C[C@H]([C@]3(C)CC[C@]4(C[C@H](O)[C@@H](C)[C@@H]([C@@H](C)C=C(C)C(=O)[C@H](C)C[C@H](C)C(=O)O)O4)O3)O[C@]3(O[C@@H]([C@H]4O[C@@](O)(CO)[C@H](C)C[C@H]4C)C[C@H]3C)[C@H]2C)O[C@H]1C (some centres undefined)	–	0.418 µM (active)
COC1=CC(C)=C[C@@H](C)[C@@H](O)[C@@H](C)CC(C)=CC=C[C@H](OC)[C@H]([C@@H](C)[C@@H](O)[C@H](C)[C@@]2(O)C[C@@H](O)[C@H](C)[C@@H](C(C)C)O2)OC1=O	–	0.0235 µM (active)
O=c1[nH]c2ccc(Cl)cc2c(N[C@@H]2CN3CCC2CC3)c1-c1nc2ccccc2[nH]1	–	0.0526 µM (active)
CC(C)(C)[C@]1(O)C[C@@H]2OC(=O)C[C@@]23C(=O)O[C@@H]2OC(=O)[C@H](O)C213 (some centres undefined)	143% (inactive)	–
COc1ccc(N(C(=O)Oc2c(C)cccc2C)c2ccnc(Nc3ccc(N4CCN(C)CC4)cc3)n2)c(OC)c1	–	20.9 µM (active)
C[C@]12COC(=O)C[C@@H]1CC[C@@H]1[C@H]2CC[C@@]2(C)[C@H]1CC[C@]2(C)O	133% (inactive)	–
C=C[C@@H]1CN2CCC1C[C@@H]2[C@@H](O)c1ccnc2ccccc12 (some centres undefined)	–	16.6 µM (active)
C[C@H]1CCCC=CC2C[C@H](O)C[C@@H]2[C@H](O)C=CC(=O)O1 (some centres undefined)	15.3% (inactive)	–
CC1=C(O)C(=O)C=C2C1=CC=C1[C@@]2(C)CC[C@@]2(C)[C@@H]3C[C@](C)(C(=O)O)CC[C@]3(C)CC[C@]12C	–	0.743 µM (active)
CCN1CCN(C(=O)Cc2ccc(Nc3ncc(F)c(Nc4ccc(C(=O)Nc5ccccc5Cl)cc4)n3)cc2)CC1	–	5.26 µM (active)
O=S(=O)(F)Cc1ccccc1	–	13.2 µM (active)
CC(C)[C@]12O[C@@H]1[C@@H]1O[C@]13[C@]1(O[C@H]1C[C@@H]1C4=C(CC[C@@]13C)C(=O)OC4)[C@H]2O	3.78% (inactive)	–
O=c1[nH]c2ccccc2n1C1CCN(Cc2ccc(-c3[nH]c4cc5ncnc5cc4nc3-c3ccccc3)cc2)CC1	–	2.64 µM (active)
CCCC[N+]1(C)[C@H]2CC(OC(=O)[C@H](CO)c3ccccc3)C[C@H]1[C@H]1O[C@H]12 (some centres undefined)	103% (inactive)	–

SMILES	viability (% of control)	Potency
O=C(Nc1ccncc1)C(=O)c1cn(Cc2ccc(Cl)cc2)c2ccccc12	–	0.0526 µM (active)
CSCC[C@@H](NC(=O)[C@@H](Cc1ccccc1)NC(=O)CNC(=O)CNC(=O)[C@@H](N)Cc1ccc(O)cc1)C(=O)O	150% (inactive)	–
COCC1(CO)C(=O)C2CCN1CC2 (centres undefined)	–	2.09 µM (active)
C=C[C@@H]1CN2CCC1C[C@H]2[C@H](O)c1ccnc2ccccc12 (some centres undefined)	–	16.6 µM (active)
CCc1c(C(=O)C(N)=O)c2c(OCC(=O)O)cccc2n1Cc1ccccc1	155% (inactive)	–
C=CCON=C(C[C@H]1O[C@@H]2O[C@]3(C)CC[C@@H]4[C@H](C)CC[C@@H]([C@H]1C)[C@@]24OO3)[C@H]1O[C@@H]2O[C@]3(C)CC[C@H]4[C@H](C)CC[C@@H]([C@@H]1C)[C@@]24OO3	–	0.526 µM (active)
COc1ccc2c(c[n+](C)c3c4cc5c(cc4ccc23)OCO5)c1OC	–	9.35 µM (active)
COc1cccc2c1[C@]13CCN(CC4CC4)[C@H](C2)[C@]1(OC)CCC(=O)C3	124% (inactive)	–
Cc1[nH]nc2ccc(-c3cncc(OC[C@@H](N)Cc4c[nH]c5ccccc45)c3)cc12	–	1.18 µM (active)
CC(C)(O)C=CC(=O)[C@](C)(O)[C@H]1[C@H](O)C[C@]2(C)[C@@H]3CC=C4[C@@H](C=C(O)C(=O)C4(C)C)[C@]3(C)C(=O)C[C@@]12C	–	0.105 µM (active)
CC[C@@H]1[C@@H](C)O[C@@](O)([C@@H](C)[C@H](O)[C@H](C)[C@H]2OC(=O)C=CC=C[C@@H](C)[C@@H]([C@@H](C)[C@@H](O)[C@H](C)[C@@]3(O)C[C@H](O[C@H]4C[C@H](O)[C@H](O)[C@H](C)O4)[C@H](CC)[C@@H](C)O3)OC(=O)C=CC=C[C@@H]2C)C[C@H]1O[C@H]1C[C@H](O)[C@H](O)[C@H](C)O1	–	1.05 µM (active)
CC[C@@]1(O)C(=O)OCc2c1cc1n(c2=O)Cc2cc3ccccc3nc2-1	–	0.833 µM (active)
CCOC(=O)Nc1ccc(NCc2ccc(F)cc2)cc1N	–	18.7 µM (active)
CN1CCN(c2ccc([N+](=O)[O-])c3no[n+]([O-])c23)CC1	–	18.7 µM (active)
C[C@@H]1O[C@@H](O[C@@H]2C=C3CC[C@@H]4[C@@H](CC[C@]5(C)[C@H](c6ccc(=O)oc6)CC[C@@]45O)[C@@]3(C)CC2)[C@H](O)[C@H](O)[C@H]1O	–	0.0296 µM (active)
CC=C(C)C(=O)O[C@H]1C(C)=C2[C@@H]3OC(=O)[C@@](C)(O)[C@@]3(O)[C@@H](OC(=O)CCC)C[C@](C)(OC(C)=O)[C@@H]2[C@@H]1OC(=O)CCCCCCC	–	0.264 µM (active)
